In PubChem BioAssay (NCATS):
Inconclusive results are not listed. Active and inactive are the calls of the source. Calls come from the whole dose curve; as a rule, active = well fitted curve in the direction sought with a large enough effect; inconclusive = small, poorly fitted or top-dose-only effect, or another doubt; inactive = no such curve, though single readings can be large; an effect the other way counts as inactive or inconclusive.

Legend:
[1] = molecular target: Phospholipid hydroperoxide glutathione peroxidase GPX4 (Homo sapiens) (UniProt P36969); experiment: Primary qHTS Assay for Inhibitors of Recombinant Selenoprotein Glutathione Peroxidase 4 (GPX4) (AID 1845192); note: nearly all actives have a fitted effect of over 65% in size
Summary of the method: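 NADPH consumption, followed by fluorescence at 340/450 nm between 0 and 15 min, reports GPX4 activity via coupled glutathione reductase (100 nM). Enzyme 200 nM was pre-exposed to compound 30 min; 0.5 mM cumene hydroperoxide and 1 mM GSH served as substrates.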

[2] = Quantitative High-Throughput drug screen in 47 multiple myeloma cell lines against the NCATS MIPE library collection: Delta47_JCRB cell viability assay (AID 1918925; note: nearly all actives have a fitted effect of over 45% in size; note: potency is the fitted concentration of half-maximal effect)
Summary of the method: (§1)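 Relative luminescence from CellTiter-Glo served as the viability signal, referenced to DMSO-treated (100%) and cell-free medium (0%) controls. Treatment lasted 48 hours at 37C with 500 cells per well.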

[3] = Quantitative High-Throughput drug screen in 47 multiple myeloma cell lines against the NCATS MIPE library collection: EJM_DSMZ cell viability assay (AID 1918926; note: nearly all actives have a fitted effect of over 30% in size; note: potency is the fitted concentration of half-maximal effect)
Summary of the method: as §1

[4] = Quantitative High-Throughput drug screen in 47 multiple myeloma cell lines against the NCATS MIPE library collection: AMO1_DSMZ cell viability assay (AID 1918927; note: nearly all actives have a fitted effect of over 30% in size; note: potency is the fitted concentration of half-maximal effect)
Summary of the method: as §1

[5] = Quantitative High-Throughput drug screen in 47 multiple myeloma cell lines against the NCATS MIPE library collection: ARP1_JJKsccF8 cell viability assay (AID 1918928; note: nearly all actives have a fitted effect of over 40% in size; note: potency is the fitted concentration of half-maximal effect)
Summary of the method: (§2)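 Myeloma cells at 500 per well in 1536-well format treated with MIPE 4.0 library by pin transfer for 48 h at 37C, 5% CO2. Viability from ATP luminescence (CellTiter-Glo), normalized to DMSO (100%) and media-only (0%) wells.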

[6] = Quantitative High-Throughput drug screen in 47 multiple myeloma cell lines against the NCATS MIPE library collection: ARD_JJKsccE7 cell viability assay (AID 1918929; note: potency is the fitted concentration of half-maximal effect)
Summary of the method: as §1

[7] = Quantitative High-Throughput drug screen in 47 multiple myeloma cell lines against the NCATS MIPE library collection: Karpas620_DSMZ cell viability assay (AID 1918959); note: nearly all actives have a fitted effect of over 30% in size; note: potency is the fitted concentration of half-maximal effect
Summary of the method: (§3)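 Primary qHTS used for cherry-picking: cells at 500/well, library compounds for 48 h (37C, 5% CO2), luminescent ATP assay.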

[8] = Quantitative High-Throughput drug screen in 47 multiple myeloma cell lines against the NCATS MIPE library collection: KMM1_JCRB cell viability assay (AID 1918960); note: nearly all actives have a fitted effect of over 30% in size; note: potency is the fitted concentration of half-maximal effect
Summary of the method: as §2

[9] = Quantitative High-Throughput drug screen in 47 multiple myeloma cell lines against the NCATS MIPE library collection: KHM11_PLB cell viability assay (AID 1918962); note: nearly all actives have a fitted effect of over 35% in size; note: potency is the fitted concentration of half-maximal effect
Summary of the method: as §3

[10] = Quantitative High-Throughput drug screen in 47 multiple myeloma cell lines against the NCATS MIPE library collection: JIM3_ECACC cell viability assay (AID 1918963; note: nearly all actives have a fitted effect of over 35% in size; note: potency is the fitted concentration of half-maximal effect)
Summary of the method: as §3

[11] = Quantitative High-Throughput drug screen in 47 multiple myeloma cell lines against the NCATS MIPE library collection: INA6_PLB cell viability assay (AID 1918965; note: nearly all actives have a fitted effect of over 55% in size; note: potency is the fitted concentration of half-maximal effect)
Summary of the method: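 We plated 500 myeloma cells per well, pinned in MIPE 4.0 compounds, and incubated for 48 hours at 37C. ATP was then quantified with CellTiter-Glo, with DMSO and media-only wells defining 100% and 0%.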

[12] = Quantitative High-Throughput drug screen in 47 multiple myeloma cell lines against the NCATS MIPE library collection: JJN3_DSMZ cell viability assay (AID 1918966; note: potency is the fitted concentration of half-maximal effect; nearly all actives have a fitted effect of over 50% in size)
Summary of the method: as §1

[13] = Quantitative High-Throughput drug screen in 47 multiple myeloma cell lines against the NCATS MIPE library collection: FR4_PLB cell viability assay (AID 1918924; note: nearly all actives have a fitted effect of over 35% in size; note: potency is the fitted concentration of half-maximal effect)
Summary of the method: as §3

[14] = Quantitative High-Throughput drug screen in 47 multiple myeloma cell lines against the NCATS MIPE library collection: JIM1_ECACC cell viability assay (AID 1918964; note: potency is the fitted concentration of half-maximal effect)
Summary of the method: as §1

[15] = molecular target: Luciferin 4-monooxygenase (Photinus pyralis) (UniProt P08659); experiment: Primary firefly luciferase (FLuc) qHTS assay for identification of artifact compounds. (AID 1845220); note: nearly all actives have a fitted effect of over 60% in size; note: potency is the fitted concentration of half-maximal effect
Summary of the method: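 Compounds sat 15 min at room temperature with 10 uM luciferin and 10 uM ATP (pH 7.6 Tris acetate). Firefly luciferase (10 nM final) was then added, and luminescence was read 5 min later. Data normalized to no-enzyme and DMSO controls were Hill-fitted.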

[16] = tested on: Nanoluciferase (engineered Oplophorus gracilirostris luciferase); experiment: Primary Nanoluciferase (NLuc) qHTS assay for identification of artifact compounds. (AID 1845222); note: series mostly up to about 54 µM
Summary of the method: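 Luminescence from secreted NLuc (filtered, 1:55-diluted S16 cell medium) read 5 min after Nano-Glo substrate; compounds preincubated 15 min, RT. Hill fits of inhibition normalized to DMSO and no-enzyme.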

[17] = Primary redox qHTS assay for identification of artifact compounds. (AID 1845223)
Summary of the method: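 Amplex Red (25 uM) and HRP (250 mU/mL) in HBSS, with compounds for 15 min, then 250 uM DTT for 30 min, room temperature, dark. Fluorescence 525/598 nm read; normalized to DMSO and 10 uM DA3003; Hill fit.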

Measured: Potency

Chain of Phospholipid hydroperoxide glutathione peroxidase GPX4 (Homo sapiens) (P36969 whole entry, looked up): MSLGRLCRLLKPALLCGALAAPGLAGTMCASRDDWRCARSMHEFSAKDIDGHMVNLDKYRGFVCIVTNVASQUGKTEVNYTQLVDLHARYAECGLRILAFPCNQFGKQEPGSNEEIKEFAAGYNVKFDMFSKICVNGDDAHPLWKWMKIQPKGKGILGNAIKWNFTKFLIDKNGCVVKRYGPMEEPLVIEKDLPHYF

COC1=C(OC)C(=O)C(CCCCCCCCCCO)=C(C)C1=O
active: [2] 18.7 µM | [4] 10.5 µM | [5] 23.5 µM | [6] 20.9 µM | [7] 11.8 µM | [8] 18.7 µM | [9] 26.4 µM | [10] 18.7 µM | [11] 18.7 µM | [12] 18.7 µM
inactive: [1] | [3]

CN(C)[C@@H](CCOc1cccc2ccccc12)c1ccccc1
inactive: [1] | [7] | [14]
active: [13] 18.7 µM | [2] 18.7 µM | [5] 26.4 µM | [11] 18.7 µM

N=C(N)c1ccc2cc(OC(=O)c3ccc(N=C(N)N)cc3)ccc2c1
inactive: [1] | [4] | [6] | [7] | [8] | [10] | [14]
active: [3] 18.7 µM

Cc1cc(=O)c2c(O)c3c(O)cc(=O)c4c3c3c(cc(O)c1c23)C(C)(C)C=4O
active: [13] 13.2 µM | [2] 0.372 µM | [3] 14.8 µM | [4] 5.26 µM | [5] 2.96 µM | [6] 3.32 µM | [7] 14.8 µM | [9] 0.372 µM | [10] 0.235 µM | [14] 5.9 µM | [11] 0.418 µM

O=C(O)c1cn(-c2ccc(F)cc2)c2cc(N3CCNCC3)c(F)cc2c1=O
not listed: [5] | [7] | [9] | [12] | [15] | [16] | [17]
inactive: all other assays above

Cc1cccc(C)c1OCC(=O)N[C@@H](Cc1ccccc1)[C@@H](O)C[C@H](Cc1ccccc1)NC(=O)[C@H](C(C)C)N1CCCNC1=O
inactive: [1] | [9]
active: [4] 8.33 µM | [6] 5.9 µM | [8] 6.62 µM | [10] 20.9 µM

O=C(CS(=O)Cc1ccco1)NCC=CCOc1cc(CN2CCCCC2)ccn1 (stereo not given)
inactive: [13] | [3] | [4] | [6] | [8] | [10] | [14]

CS(=O)(=O)OCCCCOS(C)(=O)=O
inactive: [1] | [2] | [4] | [6] | [8] | [10] | [11]
active: [13] 4.18 µM

N=C(N=C(N)N)N1CCOCC1
not listed: [1] | [9] | [12] | [15] | [16] | [17]
inactive: all other assays above

CN1CCC(=C2c3ccccc3CCc3sccc32)CC1
inactive: [1] | [13] | [3] | [5]
active: [11] 16.6 µM

C[Se]CCC(N)C(=O)O (stereo not given)
inactive: [1] | [13] | [2] | [3] | [5] | [6] | [8] | [10] | [14]

CCCS(=O)c1ccc2nc(NC(=O)OC)[nH]c2c1 (stereo not given)
active: [13] 11.8 µM | [5] 23.5 µM | [12] 11.8 µM
not listed: [2] | [6] | [9] | [10] | [11]
inactive: all other assays above

CNC[C@@H](O)[C@@H](O)[C@H](O)[C@H](O)CO
inactive: [3] | [4] | [5] | [6] | [7] | [10] | [14]

Cc1ccc(NC(=O)c2ccc(CN3CCN(C)CC3)cc2)cc1Nc1nccc(-c2cccnc2)n1
inactive: [1] | [16] | [17]
active: [15] 19 µM | [2] 20.9 µM | [11] 16.6 µM

Cc1cccc(CN2CCN(C(c3ccccc3)c3ccc(Cl)cc3)CC2)c1 (stereo not given)
inactive: [1] | [13] | [14]
active: [2] 8.33 µM | [3] 18.7 µM | [6] 26.4 µM | [11] 16.6 µM | [12] 23.5 µM

O=c1oc2cc(O)ccc2s1
inactive: [1] | [13] | [3] | [10]
active: [4] 23.5 µM

Clc1ccc(C(Cn2ccnc2)OCc2c(Cl)cccc2Cl)c(Cl)c1 (stereo not given)
inactive: [1] | [15] | [16] | [17]
active: [4] 20.9 µM | [5] 23.5 µM | [6] 16.6 µM | [8] 18.7 µM | [14] 23.5 µM | [11] 29.6 µM | [12] 23.5 µM

CCCOc1ccc2nc(NC(=O)OC)[nH]c2c1
inactive: [1] | [13]
active: [2] 0.0118 µM | [4] 0.001 µM | [6] 0.001 µM | [10] 0.0066 µM | [11] 0.0105 µM | [12] 5.26 µM

Cc1nc(Nc2ncc(C(=O)Nc3c(C)cccc3Cl)s2)cc(N2CCN(CCO)CC2)n1
inactive: [1] | [15] | [16] | [17]
active: [4] 2.64 µM | [6] 2.35 µM | [8] 1.05 µM | [11] 0.0833 µM | [12] 3.32 µM
